# High-throughput results deposited in PubChem BioAssay by National Center for Advancing Translational Sciences (NCATS).
# A selection: hits, their analogues and other compounds. The true share with any hit is near 2.4%.
# Tau fil binding – binders of human tau filaments | hit rate 2% among 71,000 | Potency, µM (doses to about 57.1 µM), for inactives: at the highest dose activity change, negative = inhibition | P10636 | recombinant tau filaments, thioflavin S fluorescence, 15 h; filaments grown with octadecylsulfate alongside compound;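 note: potency is the fitted concentration of half-maximal effect; % is set by controls: 0 for no effect and ±100 for the full control effect; actives lower thioflavin S fluorescence by blocking filaments or displacing dye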
# Target sequence (P10636 whole entry, looked up): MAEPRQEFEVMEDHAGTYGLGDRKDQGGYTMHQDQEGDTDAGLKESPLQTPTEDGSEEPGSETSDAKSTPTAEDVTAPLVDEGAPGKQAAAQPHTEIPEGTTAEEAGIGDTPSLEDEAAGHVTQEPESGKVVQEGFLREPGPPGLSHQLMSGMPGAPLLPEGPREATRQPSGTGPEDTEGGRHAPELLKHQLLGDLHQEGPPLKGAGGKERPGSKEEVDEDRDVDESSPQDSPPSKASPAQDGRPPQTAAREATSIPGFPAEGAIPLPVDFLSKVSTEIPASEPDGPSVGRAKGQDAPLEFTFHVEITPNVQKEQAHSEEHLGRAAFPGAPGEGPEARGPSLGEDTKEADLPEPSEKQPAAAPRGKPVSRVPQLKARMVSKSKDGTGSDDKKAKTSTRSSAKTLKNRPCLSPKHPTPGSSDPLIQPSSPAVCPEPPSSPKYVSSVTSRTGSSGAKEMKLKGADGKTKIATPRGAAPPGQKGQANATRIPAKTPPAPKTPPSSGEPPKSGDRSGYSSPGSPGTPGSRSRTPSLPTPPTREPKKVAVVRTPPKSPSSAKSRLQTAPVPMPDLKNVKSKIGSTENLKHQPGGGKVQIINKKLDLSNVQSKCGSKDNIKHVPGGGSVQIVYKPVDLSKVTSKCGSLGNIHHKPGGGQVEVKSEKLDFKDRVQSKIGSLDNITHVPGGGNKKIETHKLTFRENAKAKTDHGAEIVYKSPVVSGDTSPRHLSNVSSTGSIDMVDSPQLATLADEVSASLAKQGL
#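 Read-out: ThS fluorescence, 450 nm excitation/510 nm emission; lower signal marks blocked filament formation or displaced dye. Tau at 1 uM with 30 uM ODS, 10 uM ThS, 5 mM DTT, 100 mM NaCl, 10 mM HEPES pH 7.4; 15 h, 37 C.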
# Hsp90 Hop PPI – changes Hsp90-Hop TPR2A binding signal, up or down; AlphaScreen TPR2A-His6 binding biotin-Hsp90 C-terminal peptide; Potency, µM (highest dose often 57 µM), inactives show at the highest dose activity change, negative = inhibition; hit rate 0.44% among 71,000; AID 595; active = well fitted curve in either direction with a large enough effect; inconclusive = small, poorly fitted or top-dose-only effect, or another doubt; note: potency is the fitted concentration of half-maximal effect; % is set by controls: 0 for no effect and ±100 for the full control effect
# BRCT inh green – inhibitors of human BRCA1 BRCT-phosphoprotein interaction (green fluorophore). BRCA1 BRCT-phosphopeptide binding, green fluorescence polarization. hit rate 0.05% among 75,000. AID 875. P38398. Potency, µM (titrated, usually from 76.9 µM), without a hit: at the highest dose activity change, negative = inhibition, usual class: inhibitors;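 note: potency is the fitted concentration of half-maximal effect; plate controls were peptide without protein for full effect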
#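 Fluorescence polarization: His-tagged BRCT (~35 kDa BRCA1 C-terminus, 250 nM) bound to 100 nM fluorescein-labeled phosphorylated 10-aa BACH1 peptide, pH 7.3 phosphate buffer with DTT and Tween 20. Compounds incubated 12 min at room temperature; inhibition read as lowered polarization.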
# DNA Pol III inh – DNA polymerase III holoenzyme inhibition | reconstituted DNA polymerase III holoenzyme replication, biochemical | Potency, µM (titrated, usually from 57.1 µM), without a hit: top-dose activity change, negative = inhibition | hit rate 0.25% among 71,000 | AID 603; note: potency is the fitted concentration of half-maximal effect; % is set by controls: 0 for no effect and ±100 for the full control effect
#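 Reconstituted *E. coli* holoenzyme (0.35 nM Pol III, 1 nM beta, 154 nM SSB, 2 nM primase) was preincubated with compound for 15 min at RT. Synthesis on 1.4 nM ssM13Gori ran 35 min, then was stopped with PicoGreen/EDTA and read as dsDNA fluorescence.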
# YjeE inh – inhibitors of E. coli YjeE (TsaE); hit rate 0.05% among 71,000; P0AF67; purified YjeE enzyme, qHTS inhibition assay; Potency, µM
#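 Purified YjeE (10 uM) with BODIPY Texas Red-labeled ADP probe (2 uM); compounds pin-transferred, 15 min at room temperature. Binding inhibition read as decreased fluorescence polarization; ADP titration as control.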
# BRCT PPI red – BRCT-phosphoprotein interaction inhibition (red fluorophore); AID 892; hit rate 0.03% among 75,000; Potency, µM (titrated, usually from 76.9 µM), for the others: top-dose activity change, negative = inhibition, actives largely listed as inhibitors; BRCT-phosphopeptide binding, red fluorescence polarization; note: % is set by controls: 0 for no effect and ±100 for the full control effect
#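 Rhodamine-labelled pBACH1 10-mer (100 nM) bound to BRCT domain (100 nM) at pH 7.3; compounds incubated 12 min room temperature, polarization read. Free peptide defines full inhibition; unlabelled decapeptide titrated as control.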
# Numbers without * were called inactive; i = inactive; ? = inconclusive; · = no result given; ! = not active in a repeat; [ ] = remark or other dose. Unless noted, calls come from the whole dose curve; as a rule, active = well fitted curve in the direction sought with a large enough effect; inconclusive = small, poorly fitted or top-dose-only effect, or another doubt; inactive = no such curve, though single readings can be large; an effect the other way counts as inactive or inconclusive.
SMILES,Tau fil binding,Hsp90 Hop PPI,BRCT inh green,DNA Pol III inh,YjeE inh,BRCT PPI red
O=c1c(-c2cccc(F)c2)nc2cncnc2n1Cc1ccccc1,20µM*,-13%,22%,-5%,i,-1%
C[N+](C)(C)/N=C\c1ccc(O)c(O)c1,7%[11.4 µM],-6%[11 µM],-1%[15.4 µM],-1%[11.4 µM],i,-1%[15.4 µM]
Cc1ccc(O)c(-c2cc3ccccc3[nH]2)c1,2.5µM*,-13%[11 µM],0%,-1%[11.4 µM],i,-1%
CC1=C(/C=C/C(C)=C/C=C/C(C)=C/C(=O)O)C(C)(C)CCC1,·,·,0%,·,·,1%
CCCCc1cc(=O)oc2cc(C)c(CN3CCCC3)c(O)c12,20µM*,-9%,3%,-10%,i,-5%
O=C(Nc1ccc(Nc2ccc3c(c2)C(=O)c2ccccc2C3=O)c2c1C(=O)c1ccccc1C2=O)c1ccccc1,4µM*,?,0%[15.4 µM],12%[11.4 µM],i,-1%[15.4 µM]
NC[C@@H]1O[C@H](C23CC4CC(CC(C4)C2)C3)Cc2c1ccc(O)c2O,32µM*!,?,4%,-2%,i,0%
CN(C)S(=O)(=O)c1ccc(Nc2ccc(O)c3c2C(=O)c2c([N+](=O)[O-])ccc(O)c2C3=O)cc1,1µM*,?,-3%[15.4 µM],-1%[11.4 µM],i,-2%[15.4 µM]
CCOc1ccc(C2c3c(oc4ccccc4c3=O)C(=O)N2CCCN2CCOCC2)cc1 (configuration not stated),-24%,-3%,1%,-8%,i,0%
Oc1c(CN2CCCCC2)cc(Br)c2cccnc12,-28%,3.2µM*,-2%,-3%,i,-1%
N#CCCn1c(=O)c(-c2cccc(C#N)c2)nc2cnc(Oc3ccccc3)nc21,-14%,-8%,-1%,-10%,i,-2%
O=C(CCc1ccccc1)Nc1ccc(N2CCOCC2)cc1,16µM*,-4%,-1%,-7%,i,1%
Cc1nc2ccc(Cl)cc2nc(C)/c1=N\O,13µM*,-19%,-2%,-5%,i,1%
Cc1ccc(S(=O)(=O)NC(=O)Nc2ncn[nH]2)cc1,-2%[11.4 µM],-2%[11 µM],0%[15.4 µM],-7%[11.4 µM],i,-1%[15.4 µM]
CC(=O)O[C@H]1C(=O)[C@]2(C)[C@H]([C@H](OC(=O)c3ccccc3)[C@@]3(O)C[C@H](OC(=O)[C@@H](O)[C@@H](NC(=O)c4ccccc4)c4ccccc4)C(C)=C1C3(C)C)[C@]1(OC(C)=O)CO[C@@H]1C[C@@H]2O,?,0%,·,-6%,i,·
Cc1c(C(=O)Nc2ccncc2)oc2ccccc12,-2%,-4%,3%,0%,i,-1%
CCc1ccc(CNc2ccc(O)cc2)cc1,10µM*,-29%,-3%,-13%,i,-6%
CCN(CC)[C@@H](C)C(=O)N1c2ccccc2Sc2ccccc21,-7%,-3%,·,-4%,i,·
O=C(CSc1nnc(C2CC2)n1Cc1ccccc1)c1cc2ccccc2o1,10µM*,-9%,6%,7%,i,1%
COc1ccc(Nc2ccc3c(c2)=NC2(CCCCC2)[N+]=3[O-])cc1,16µM*,?,2%,-9%,i,1%
O=C(Nc1ccc2c(c1)OCO2)c1ccc(CN2CCOCC2)cc1,16µM*,-22%,-2%,0%,i,-2%
COc1cccc(O)c1O,·,·,-4%,·,·,0%
Cc1cc2nn(-c3cccc4ccccc34)nc2cc1N,7.9µM*,3%,-2%,-4%,i,1%
CC1CCN(CC[C@@H]2CCCN2S(=O)(=O)c2cccc(O)c2)CC1,-3%,-1%,3%,8%,i,-1%
N#Cc1cc2sc3nnc(-c4ccncc4)n3c2cc1C#N,7.9µM*,-12%,-1%,-11%,i,-8%
SMILES,Tau fil binding,Hsp90 Hop PPI,BRCT inh green,DNA Pol III inh,YjeE inh,BRCT PPI red
COC(=O)[C@@H]1[C@@H]2C[C@H]3c4[nH]c5ccccc5c4CCN3C[C@@H]2CC[C@@H]1OS(=O)(=O)O,5%[11.4 µM],1%[11 µM],-1%[15.4 µM],-14%[11.4 µM],i,-2%[15.4 µM]
Cc1noc(COc2ccc(OCc3nc(C)no3)cc2)n1,0.79µM*,0%,-1%,-7%,i,-1%
NC(=O)NC(=O)Nc1ccccc1Cl,4%,0%,-7%,5%,i,-1%
CCc1ccc2c(-c3cccc(Cl)c3)nc(=O)n(CC)c2n1,32µM*,-7%,1%,-3%,i,0%
O=C(Nc1cc(C(=O)Nc2ccc(S(=O)(=O)O)cc2S(=O)(=O)O)cc(C(=O)Nc2ccc(S(=O)(=O)O)cc2S(=O)(=O)O)c1)Nc1cc(C(=O)Nc2ccc(S(=O)(=O)O)cc2S(=O)(=O)O)cc(C(=O)Nc2ccc(S(=O)(=O)O)cc2S(=O)(=O)O)c1,?,?,-3%,4µM*,i,48%
CN1CCN(c2ncc3nc(-c4ccc(F)cc4)c(=O)n(Cc4cccs4)c3n2)CC1,140%,16%,-2%,-5%,i,-1%
O=c1c2c3c(sc2ncn1/N=C/c1ccco1)CCCC3,22%,-5%,1%,-10%,i,2%
C=CCSc1nnc2c(n1)OC(c1cccnc1)Nc1ccccc1-2 (configuration not stated),-5%,-2%,-3%,3%,i,2%
Cc1cc2cc(CNC(=O)c3cccs3)ccc2n1C,25µM*,-15%,-2%,-10%,i,-10%
COc1nc(C#N)nc(N(C)C)n1,13µM*,-8%,-1%,8%,i,-1%
CCOc1ccc(NS(=O)(=O)c2ccc(C)c(C(=O)O)c2)cc1,·,·,-1%,·,·,1%
CN(C)CC(=O)c1ccc(-c2ccccc2)cc1,25µM*,-5%,2%,-1%,i,0%
C=CCn1c(/N=C/c2ccc(N(C)C)cc2)nc2ccccc21,-1%,-8%,5%,-1%,i,0%
CC(C)CC(=O)Nc1ccc(-c2cn3ccsc3n2)cc1,13µM*,-9%,-2%,-3%,i,0%
CN1CCN(C(=O)c2cc3nc(-c4ccccc4)cc(C(F)(F)F)n3n2)CC1,25µM*,-1%,0%,-5%,i,0%
COc1cc2cc3c4cc(OC)c(OC)cc4cc[n+]3c(C)c2cc1OC,184%[25.6 µM],?,-1%[3.08 µM],13µM*,i,-1%
